Screens (PubChem BioAssay)
This is a sample that favours compounds with a hit; in the whole collection about 1.8% have one here.
GLP-1R inv ag = qHTS of GLP-1 Receptor Inverse Agonists (Inhibition Mode) | Glucagon-like peptide 1 receptor (Homo sapiens), P43220 | HEK293 GLP-1R CRE-luciferase, luminescence, 24 h; GLP-1R form is constitutively active | Potency, µM (top dose mostly 38.3 µM), inactives show at the highest dose activity change, negative = inhibition, most hits filed as inhibitors | actives 1.6% (n = 410,000) | AID 624417, 2012; note: potency is the fitted concentration of half-maximal effect; % is set by controls: 0 for no effect and ±100 for the full control effect; nearly all actives have a fitted effect of over 55% in size
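Using stably transfected HEK293 (constitutively active GLP-1R, cAMP-luciferase reporter), compounds were incubated 24 hr and luciferase measured by luminescence.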
HEK293 tox = qHTS of GLP-1 Receptor Inverse Agonists: Cytotox Screen; HEK293 cAMP-luciferase reporter cells, luminescence, 24 h; Potency, µM (top dose mostly 38.3 µM), inactives show at the top dose activity change, negative = inhibition, most hits filed as inhibitors; actives 0.13% (n = 410,000); AID 624418, 2012;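 note: loss of luciferase light is scored as toxicity; potency is the fitted concentration of half-maximal effect; % is set by controls: 0 for no effect and ±100 for the full control effect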
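A 23 nL compound transfer followed 12 hours of cell culture at 37 deg C; exposure then lasted 24 hr. Luciferase assay detection reagent was dispensed and plates read for luminescence after a 12 min room-temperature wait.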
TSHR antag = Antagonists of the Thyroid Stimulating Hormone Receptor: HTS campaign | activity change, negative = inhibition, % at 11.5 µM | TSHR-expressing cells, TSH-stimulated cAMP HTRF, 2 h; hits give low values | AID 504810, 2011 | actives 0.2% (n = 330,000);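 active = activity change below a set negative limit, meaning inhibition stronger than a set level, cut at about -70% in these data; inconclusive = activity change between two set negative limits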; note: % is set by controls: 0 for no effect and ±100 for the full control effect
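TSHR-expressing cells, 200/well, pre-treated with compound, then stimulated with EC80 TSH (4nM final) for 2 hours at 37 deg C. cAMP measured by competitive HTRF: anti-cAMP cryptate antibody in lysis buffer plus cAMP-d2, read after 30 minutes at room temperature.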
PTHR1 agonist = qHTS for PTHR1 Agonists: Primary Screen. HEK293 GP2 PTHR1 cells, GloSensor cAMP luminescence, 1 h. actives 0.075% (n = 410,000). Potency, µM (series often up to 115 µM), for inactives: top-dose activation, actives largely listed as activators; note: potency is the fitted concentration of half-maximal effect; nearly all actives have a fitted effect of over 55% in size
Target sequence (Q03431 whole entry, looked up): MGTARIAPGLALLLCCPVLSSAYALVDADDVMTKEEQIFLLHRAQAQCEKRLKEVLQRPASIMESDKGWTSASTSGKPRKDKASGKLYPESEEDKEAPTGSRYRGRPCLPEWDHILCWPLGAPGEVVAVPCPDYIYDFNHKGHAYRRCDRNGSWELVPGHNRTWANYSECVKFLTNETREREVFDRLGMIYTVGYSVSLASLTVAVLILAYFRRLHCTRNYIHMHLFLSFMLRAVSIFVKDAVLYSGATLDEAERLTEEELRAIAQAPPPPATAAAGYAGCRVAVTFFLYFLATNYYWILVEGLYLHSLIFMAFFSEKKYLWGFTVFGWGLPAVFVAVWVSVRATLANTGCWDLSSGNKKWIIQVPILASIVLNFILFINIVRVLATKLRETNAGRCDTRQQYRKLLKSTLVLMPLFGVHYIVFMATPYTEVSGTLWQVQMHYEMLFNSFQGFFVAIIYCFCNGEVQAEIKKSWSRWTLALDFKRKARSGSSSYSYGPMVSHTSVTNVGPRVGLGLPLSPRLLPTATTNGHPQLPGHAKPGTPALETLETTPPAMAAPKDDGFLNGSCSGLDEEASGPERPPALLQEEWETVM
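HEK-293-derived GP2 cells expressing PTHR1 and a GloSensor cAMP reporter, 3,000/well, plated overnight, given luciferin plus IBMX (each 0.5 mM as added) for 1 h at 37 °C, then compound for 1 h at 37 °C. Luminescence was read after 15 min at room temperature.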
GLP-1R agonist = qHTS of GLP-1 Receptor Agonists; Potency, µM (doses to about 45.6 µM), for the others: at the top dose activation, most hits filed as activators; Glucagon-like peptide 1 receptor (Homo sapiens), P43220; HEK293 GLP-1R CRE-luciferase, luminescence, 4-6 h; cells express a hypersensitive GLP-1R form; actives 0.007% (n = 380,000); note: potency is the fitted concentration of half-maximal effect; % of control where 0% means no effect
Active calls of the source: *; i = inactive; ? = inconclusive; . = no result shown; [ ] = another dose, or the depositor's remark. Unless noted, calls come from the whole dose curve; as a rule, active = well fitted curve in the direction sought with a large enough effect; inconclusive = small, poorly fitted or top-dose-only effect, or another doubt; inactive = no such curve, though single readings can be large; an effect the other way counts as inactive or inconclusive.

SMILES	GLP-1R inv ag	HEK293 tox	TSHR antag	PTHR1 agonist	GLP-1R agonist
Cc1csc(NC(=S)NC(=O)c2ccccc2)n1	3.5µM*	?	7	-13%	8%
Cc1ccc(S(=O)(=O)/N=C2/NC(=O)/C(=C\c3cc(Br)cc(Br)c3O)S2)cc1	-5%	9%	-100*	i	-2%
COc1ccc(C(CCNCc2ccc(OC(C)C)cc2)c2ccccc2OC)cc1 (centres undefined)	?	?	-1	-33%	-7%
NC(=O)N/N=C/c1ccc2cccc(OCc3ccccc3)c2n1	49%	2%	8	i	19%
O=C(Cn1cnc([N+](=O)[O-])c1)Nc1cc(Oc2ccc(Cl)cc2Cl)cc([N+](=O)[O-])c1	5.6µM*	?	-18	-17%[57.5 µM]	-50%
CCCN(CC(=O)Nc1ccccc1OC)C(=O)c1ccc2[nH]c3c(c2c1)CC(C)CC3 (centres undefined)	10µM*	-7%	47	-21%	-21%
CC1(C)CCC[C@]2(C)C(CS(=O)c3ccccc3)=C(C=O)CC[C@@H]12 (some centres undefined)	2.8µM*	-13%	.	-19%	10%
O=C(NNC1=C(C(=O)C(F)(F)F)CCC1)c1ccc(Cl)cc1	0%	-25%	-10	-24%[57.5 µM]	1%
Cc1cccc(N(Cc2ccccc2)C(=O)CCl)c1	10µM*	-27%	0	-51%	1%
FC(F)(F)c1nc(-c2cccs2)ncc1-c1nnnn1-c1ccc(Cl)cc1	7.1µM*	-29%	-72*	i	-15%
Cc1cccc(N2CCN(C(=O)c3cc4ccc5cccnc5c4[nH]3)CC2C)c1 (centres undefined)	?	-10%	.	-35%	.
Cc1c(C(=O)N2CCC(C)CC2)c(S(=O)(=O)Nc2cccc(C(F)(F)F)c2)c(C)n1C	?	-16%	.	-29%	.
COc1ccccc1N(C(=O)CCl)c1cn(C(C)=O)c2ccccc12	3.2µM*	?	1	-28%	-7%
CC(C)C[C@H]1CNC(=S)N1CC1CCN(CCC23CC4CC(CC(C4)C2)C3)CC1	10µM*	-2%	.	-41%	0%
CCCCCNC(=O)c1cc2c(=O)n3ccccc3nc2n1C	52%	40%	.	-6%	.
O=C1CCCc2cc(S(=O)(=O)N3CCCC(C(=O)Nc4ccc(F)c(Cl)c4)C3)ccc2N1 (centres undefined)	?	-11%	.	-32%	-3%
CC1S/C(=N\N=C\c2cccc([N+](=O)[O-])c2)N(C(C)(C)C)C1=O (centres undefined)	3.5µM*	0%	-43	i	4%
CNc1ccccc1C(C)(C)c1cc(-c2cc(C)cc(C)c2)no1	?	12%	7	i	0%
CC1=NN(C(N)=S)C(=O)C1N=Nc1ccccc1O (centres undefined)	-6%	1%	4	i	-2%
Cc1ccc(S(=O)(=O)N2CCOCC2)cc1NC(=O)CN1CCC(Cc2ccccc2)CC1	7.1µM*	-7%	2	-28%	10%
COc1ccc(N2CCN(c3oc(-c4ccccc4C)nc3S(=O)(=O)c3ccccc3)CC2)cc1	-12%	3%	.	-23%	.
COc1ccc(CCn2cc3c(c2-c2ccccc2Br)c(=O)n(C)c(=O)n3C)cc1OC	11%	2%	.	i	.
O=C(CC(c1ccccc1)(c1ccccc1)c1ccccc1)N[C@@H](Cc1ccccc1)C(=O)O	?	2%	-5	i	-2%
COc1ccc(-c2cc3nc(C)c(CCC(=O)Nc4cccc(C(F)(F)F)c4)c(C)n3n2)c(OC)c1	-1%	3%	.	i	-1%
COc1ccc(-c2c(C)nc3c(-c4ccccn4)cnn3c2N)cc1	?	10µM*	-10	-90%	11%
SMILES	GLP-1R inv ag	HEK293 tox	TSHR antag	PTHR1 agonist	GLP-1R agonist
CC(C)CNS(=O)(=O)c1ccc(CCC(=O)Nc2cc(Cl)ccc2Oc2ccccc2)cc1	13µM*	4%	-10	-8%	3%
CCOP(=O)(OCC)C(NC(=O)Nc1cccc(Cl)c1)c1ccccc1 (centres undefined)	7.9µM*	0%	-5	i	3%
CC(C)Cc1nn2c(=O)cc(COC(=O)c3ccc4c(c3)OCO4)nc2s1	10%	-7%	.	i	.
Clc1ccc(Cn2c(/C=C/c3ccco3)nc3ccccc32)cc1	?	-19%	-4	i	4%
COc1ccc(-c2cc3nc(C)cc(N)n3n2)cc1	7.9µM*	19%	-11	-33%	-25%
COC(=O)c1scc(-c2ccc(C)cc2)c1S(=O)(=O)Nc1cc(Cl)ccc1C	?	-4%	.	0%	.
CCOc1ccccc1C(=O)N(Cc1ccc(N(C)C)cc1)Cc1ccco1	?	10%	.	-12%	.
COCCn1c(C)cc(C(=O)CSc2cc(C)c3ccccc3n2)c1C	13µM*	10%	-5	-17%	1%
CCOc1ccc(/C=C/c2nc(C#N)c(N(C)C)o2)cc1	-10%	43%	.	-60%	.
O=[N+]([O-])c1ccc(C=NN2CCCCCC2)cc1	11µM*	8%	.	-48%	4%
O=C(O)[C@H](Cc1ccccc1)NC(=O)C(c1ccccc1)(c1ccccc1)c1ccccc1	10µM*	0%	-6	-7%	-4%
O=C(NC1CCCc2c1cnn2-c1ccccc1F)c1ccccc1N1CCOCC1 (centres undefined)	7.9µM*	0%	-1	-42%	4%
COCCNc1nc(NCC2CCCCC2)c2sc(-c3ccccc3)cc2n1	?	?	.	-21%	-2%
CC(C)Cc1ccc(CN2CCCC(NC(=O)c3ccnn3C)C2)cc1 (centres undefined)	?	3%	-9	-37%	2%
CCCCCc1ccc(OCCC[n+]2ccccc2)c(CCCCC)c1	7.9µM*	?	4	-33%	1%
O=C(CCN1C(=O)/C(=C\c2ccccc2)SC1=S)N1CCOCC1	6%	?	-5	i	0%
Cc1ccc(CC(C)(O)CC(C)(O)Cc2ccc(C)cc2)cc1 (centres undefined)	10µM*	1%	.	-18%	6%
O=C(c1cc(COc2ccc3ncccc3c2)on1)N1CCCC1	16%	1%	-32	-26%	5%
N#C/C(=C(/O)COC(=O)CSc1ccc2ccccc2c1)c1nc2ccccc2[nH]1	7.9µM*	?	1	-7%	-17%
Cc1ccc(C)c2[nH]c(=O)c(C(c3nnnn3Cc3ccco3)N3CCc4ccccc4C3)cc12 (centres undefined)	10µM*	-14%	2	-10%[57.5 µM]	-1%
CCOC(=O)C1(CCCc2ccccc2)CCN(Cc2nccn2CC)CC1	10µM*	13µM*	-6	-23%	21%
Cc1ccc(CN2CCCC(CO)(Cc3ccccc3C)C2)s1 (centres undefined)	8.9µM*	?	1	-7%	8%
